± gives the standard deviation.
Legend:
Conditions in all cases: modulator concentration 10 µM
[1] = system: RAW-Dual (murine macrophage reporter line); assay: NF-kB reporter (SEAP) activity fold change vs agonist alone; higher = enhanced NF-kB activity
Summary of the method: (§1)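 RAW-Dual murine macrophage reporter cells were seeded at 50 000 per well in 384-well plates and pre-incubated 1 hour at 37 °C with compound pin-transferred to 10 μM final. After 1 hour, a PRR agonist was added and cells incubated overnight. Supernatant NF-κB (SEAP, QUANTI-Blue, 620 nm absorbance) and IRF (Lucia luciferase, QUANTI-Luc, luminescence) signals were divided by the mean agonist-only control on the same plate to give fold change. Two replicate plates were averaged, with errors by propagation.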

[2] = system: RAW-Dual (murine macrophage reporter line); assay: IRF reporter (Lucia luciferase) activity fold change vs agonist alone; higher = enhanced IRF activity
Summary of the method: as §1

[3] = system: RAW-Dual (murine macrophage reporter line); assay: viability score (confluency relative to resting cells, overnight) (fraction); higher = more viable, active = viable (0.7 or more)
Summary of the method: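 A compound met the cutoff when both of two confluency masks exceeded 70% of resting cells. Those masks were made with IncuCyte software from IncuCyte images of RAW-Dual macrophages treated overnight at 10 μM final. This is the basis of the viability score, which is confluency relative to resting cells.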

[4] = agonist: CpG ODN 1826 0.5 ug/mL

Row | SMILES | NF-kB reporter [1, 4] | NF-kB reporter ([1]; agonist: LPS 0.1 ug/mL) | NF-kB reporter ([1]; agonist: MPLA […]) | IRF reporter ([2]; agonist: 3'3'-cGAMP 10 ug/mL) | IRF reporter ([2]; agonist: LPS 0.1 ug/mL) | IRF reporter ([2]; agonist: MPLA […]) | viability score [3]
1 | Cc1cc(C(=O)NCc2sc(-c3ccccc3Cl)nc2C)c(C)o1 | 0.883 ± 0.039 | 1 ± 0.081 | 1.09 ± 0.061 | 0.98 ± 0.047 | 1.11 ± 0.25 | 1.27 ± 0.44 | 0.984 (active)
2 | CCOC(=O)N[C@@H]1CC[C@@H]2[C@@H](C1)C[C@H]1C(=O)O[C@H](C)[C@H]1[C@H]2/C=C/c1ccc(-c2cccc(F)c2)cn1 | 0.376 ± 0.022 | 0.451 ± 0.1 | 0.323 ± 0.019 | 0.653 ± 0.082 | 0.783 ± 0.15 | 0.737 ± 0.16 | 0.299 (inactive)
3 | CC1(C)CC(=O)C2=C(C1)OC(N)=C(C#N)C21CCCC1 | 1.04 ± 0.18 | 0.94 ± 0.08 | 0.933 ± 0.072 | 0.91 ± 0.025 | 1.13 ± 0.15 | 1.3 ± 0.13 | 1 (active)
4 | CCCCc1oc2ccc(NS(C)(=O)=O)cc2c1C(=O)c1ccc(OCCCN(CCCC)CCCC)cc1.Cl | 0.403 ± 0.048 | 0.998 ± 0.099 | 1.3 ± 0.14 | 0.945 ± 0.067 | 1.2 ± 0.12 | 1.27 ± 0.18 | 0.29 (inactive)
5 | O=C(NC1CC2CCC1C2)c1ccccc1Cl (configuration not stated) | 0.725 ± 0.064 | 0.801 ± 0.047 | 1.08 ± 0.099 | 0.983 ± 0.049 | 1.35 ± 0.12 | 1.51 ± 0.24 | 1.02 (active)
6 | CCc1c2c(nc3ccc(OC(=O)N4CCC(N5CCCCC5)CC4)cc13)-c1cc3c(c(=O)n1C2)COC(=O)[C@]3(O)CC.Cl.O.O.O | 1.06 ± 0.25 | 1.41 ± 0.23 | 1.54 ± 0.55 | 0.866 ± 0.042 | 1.35 ± 0.35 | 1.2 ± 0.16 | 0.975 (active)
7 | Cc1cc(CNS(=O)(=O)Cc2ccc(C(F)(F)F)cc2)c(C)o1 | 1.01 ± 0.087 | 0.963 ± 0.076 | 0.951 ± 0.044 | 1.26 ± 0.068 | 1.34 ± 0.083 | 1.37 ± 0.23 | 0.383 (inactive)
8 | CCOC(=O)N1CCN(C(=O)CSc2ccc(-c3ccccc3)nn2)CC1 | 1.15 ± 0.086 | 1.05 ± 0.055 | 1.09 ± 0.06 | 0.931 ± 0.051 | 0.96 ± 0.1 | 0.906 ± 0.073 | 0.993 (active)
9 | CNC(=O)c1ccccc1Sc1ccc2c(/C=C/c3ccccn3)n[nH]c2c1 | 0.626 ± 0.11 | 0.729 ± 0.25 | 0.813 ± 0.061 | 0.0229 ± 0.0024 | 0.485 ± 0.12 | 0.259 ± 0.048 | 0.897 (active)
10 | O=C(Nc1c(Cl)cncc1Cl)c1ccc(OC(F)F)c(OCC2CC2)c1 | 2.48 ± 0.36 | 1.99 ± 0.17 | 1.44 ± 0.1 | 0.804 ± 0.025 | 0.908 ± 0.094 | 1.24 ± 0.22 | 0.968 (active)
11 | Cc1ccc(-c2cc(-c3ccccc3)nc(N3CCOCC3)n2)cc1 | 0.811 ± 0.077 | 1.01 ± 0.075 | 1.1 ± 0.076 | 0.71 ± 0.065 | 1.05 ± 0.047 | 1.17 ± 0.082 | 0.998 (active)
12 | c1cncc(CSc2ccc(-c3ccncc3)nn2)c1 | 0.532 ± 0.17 | 0.711 ± 0.071 | 0.919 ± 0.062 | 0.53 ± 0.037 | 0.647 ± 0.079 | 0.58 ± 0.13 | 0.892 (active)
13 | CN(C)S(=O)(=O)N1CCC(CNC(=O)NC2CCCC2)CC1 | 0.963 ± 0.098 | 1.09 ± 0.098 | 0.818 ± 0.11 | 0.958 ± 0.1 | 1.04 ± 0.062 | 0.874 ± 0.31 | 1 (active)
14 | O=C1c2ccccc2C(=O)C1c1ccncc1 | 0.885 ± 0.066 | 1.03 ± 0.059 | 0.944 ± 0.029 | 0.757 ± 0.046 | 0.924 ± 0.1 | 0.799 ± 0.068 | 0.994 (active)
15 | COc1ccc(C(=O)N2CC(n3cc(CN4CCCC4=O)nn3)C2)cc1F | 1.19 ± 0.1 | 1.01 ± 0.077 | 1 ± 0.045 | 1.05 ± 0.088 | 1.01 ± 0.067 | 0.952 ± 0.14 | 0.999 (active)
16 | CN1C(C(=O)Nc2ccccn2)=C(O)c2ccccc2S1(=O)=O | 0.654 ± 0.063 | 0.901 ± 0.047 | 1.11 ± 0.097 | 0.943 ± 0.056 | 1.25 ± 0.077 | 1.35 ± 0.11 | 1.02 (active)
17 | Oc1ccc(CN2CCOCC2)cc1 | 1.05 ± 0.17 | 1.08 ± 0.094 | 0.971 ± 0.09 | 0.939 ± 0.06 | 1.24 ± 0.14 | 1.25 ± 0.13 | 0.995 (active)
18 | O=C(CCc1ccc(O)cc1)c1c(O)cc(O)cc1OC1OC(CO)C(O)C(O)C1O (configuration not stated) | 1.37 ± 0.33 | 0.943 ± 0.047 | 0.963 ± 0.072 | 0.961 ± 0.066 | 0.98 ± 0.18 | 1.02 ± 0.14 | 1.01 (active)
19 | O=C(CSc1ncnc2c(-c3ccccc3)c[nH]c12)NCc1ccc(Cl)cc1 | 1.18 ± 0.059 | 1.13 ± 0.089 | 0.796 ± 0.035 | 1.25 ± 0.064 | 1.18 ± 0.093 | 1.24 ± 0.26 | 0.99 (active)
20 | CN(C)CCCN1c2ccccc2CCc2ccccc21.Cl | 0.827 ± 0.069 | 1.04 ± 0.1 | 1.2 ± 0.07 | 0.737 ± 0.043 | 0.935 ± 0.089 | 0.824 ± 0.093 | 0.883 (active)
21 | CC(=O)OC1=C(O)C=CC2C(C)=CC(=O)OC12 (configuration not stated) | 0.954 ± 0.12 | 0.823 ± 0.079 | 1.04 ± 0.1 | 0.986 ± 0.034 | 1.3 ± 0.19 | 1.47 ± 0.3 | 1.01 (active)
22 | Cc1ncn(CC(=O)N2CC(Oc3cccc(C(F)(F)F)n3)C2)c(=O)c1C | 0.986 ± 0.059 | 1.09 ± 0.086 | 0.9 ± 0.08 | 0.83 ± 0.12 | 1.21 ± 0.086 | 1.25 ± 0.097 | 1 (active)
23 | COc1ccc2oc(=O)c(-c3csc(NC(=O)C=CC(=O)O)n3)cc2c1 | 1.09 ± 0.099 | 0.895 ± 0.086 | 0.985 ± 0.027 | 0.353 ± 0.017 | 0.938 ± 0.11 | 0.844 ± 0.13 | 0.959 (active)
24 | CCN(CC)c1ccc(C=NNC(=O)c2ccccc2C)c(O)c1 | 2.52 ± 0.2 | 1.41 ± 0.092 | 3.2 ± 0.13 | 0.442 ± 0.032 | 0.974 ± 0.11 | 0.721 ± 0.15 | 0.444 (inactive)
25 | O=C(Nc1ccncc1)c1ccc(OCC2CCOCC2)nc1 | 1.15 ± 0.063 | 1.39 ± 0.12 | 1.28 ± 0.082 | 1.22 ± 0.083 | 1.28 ± 0.11 | 1.24 ± 0.34 | 0.996 (active)
26 | Cc1nc[nH]c1CN1CCc2c(c3ccccc3n2C)C1=O.Cl | 1.13 ± 0.28 | 1.08 ± 0.12 | 0.903 ± 0.08 | 0.903 ± 0.041 | 1.31 ± 0.2 | 1.12 ± 0.11 | 1 (active)

From the supplement of paper PMC10646978
